Test results: PubChem BioAssay (Tox21)
Values joined by “and” are separate entries in the source; they are usually repeats but may differ in a detail not shown here. Equal entries are not always repeated. Inconclusive results are not listed. A call without a number means that no potency is given here. Some structures have more than one record in an assay (separate samples or runs), and their calls can disagree. Active and inactive are the calls of the source. Unless noted, the call rests on the fitted dose curve; in most records, active means well fitted curve in the direction sought with a large enough effect in the repeat runs; inconclusive means weak or mixed curves; inactive means no such curve, though single readings can be large; an effect the other way counts as inactive or inconclusive.

Key:
[1] = qHTS assay to identify small molecule agonists of the hypoxia (HIF-1) signaling pathway - cell viability counter screen (AID 1224844; calls by dose curve; further: nearly all actives have a fitted effect of over 50% in size; further: potency means the concentration at half of the fitted maximal effect)
Procedure, shortened: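 Luminescent ATP content (CellTiter-Glo, 30 min, room temperature) served as the viability measure in HRE-bla ME-180 cells exposed to compounds for 17 hrs in low-serum medium (0.5% dialyzed FBS).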

[2] = qHTS assay to identify small molecule agonists of H2AX (AID 1224845; active means well fitted activation curve with a large enough effect in the signal ratio in the repeat runs, not every such curve was filed as active; the % refers to the signal ratio; further: potency means the concentration at half of the fitted maximal effect)
Procedure, shortened: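 Wild-type CHO-K1 cells, plated overnight, exposed 3hr at 37C to 15 concentrations (0.76% DMSO final). Lysed, then HTRF anti-pH2AX (S139) cryptate and anti-H2AX-d2 antibodies, 24 hr room temperature; 665/620 nm emission read.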

[3] = qHTS assay to identify small molecule agonists of the hypoxia (HIF-1) signaling pathway (AID 1224846; active means well fitted activation curve with a large enough effect in the signal ratio in the repeat runs, not every such curve was filed as active; the % refers to the signal ratio)
Procedure, shortened: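 Measured by blue/green FRET after loading CCF4-AM: beta-lactamase expressed from a hypoxia response element in ME-180 cells. Test agents were delivered in DMSO and left 17 hrs; cells had been plated 5 hrs earlier in low-serum (0.5% dialyzed FBS) medium.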

[4] = qHTS assay to identify small molecule agonists of the estrogen related receptor (ERR) signaling pathway from Tox21 library (AID 1224849; calls by dose curve; further: nearly all actives have a fitted effect of over 15% in size); conditions: ERR reporter cell line, ONE-Glo luciferase, 18 h
Procedure, shortened: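 We plated ERR reporter cells, waited 6 h, added compounds in DMSO by pin tool and incubated them 18 h at 37 C. ONE-Glo was then added and luminescence read after 30 min.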

[5] = qHTS RealTime-Glo MT Cell Viability Assay in HepG2 cells - 24 hour (AID 1224867); further: nearly all actives have a fitted effect of over 50% in size; further: potency means the concentration at half of the fitted maximal effect
Procedure, shortened: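 Real-time, nonlytic viability: 600 HepG2 cells/well mixed with NanoLuc enzyme plus prosubstrate; 5 h settle, compound (DMSO) added by pintool; luminescence monitored over 40 h at 37 C.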

[6] = A CellTox Green Cytotoxicity Assay to monitor cytotoxicity in HEK293 cells - 0 hour (AID 1224869); further: nearly all actives have a fitted effect of over 50% in size
Procedure, shortened: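 Each value comes from one timepoint of a single continuous run in which HEK293 cells with CellTox Green were exposed to compound for up to 40 h at 37 C, dye fluorescence rising with cell death.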

[7] = qHTS RealTime-Glo MT Cell Viability Assay in HepG2 cells - 40 hour (AID 1224870); further: nearly all actives have a fitted effect of over 50% in size; further: potency means the concentration at half of the fitted maximal effect
Procedure, shortened: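 HepG2 cells (600/well) mixed with RealTime-Glo MT reagent, settled 5 h at 37 C/5% CO2 before compound addition. Nonlytic NanoLuc luminescence from viable-cell prosubstrate reduction read repeatedly during 40 h treatment at 37 C.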

[8] = qHTS assay to identify small molecule antagonists of the estrogen related receptor (ERR) signaling pathway from Tox21 library (AID 1224848); further: nearly all actives have a fitted effect of over 50% in size; further: potency means the concentration at half of the fitted maximal effect
Procedure, shortened: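 ERR reporter cell line (from NTP) seeded 2,000 cells/well, rested 6 h at 37 C/5% CO2, then pin-dosed with compounds in DMSO. After 18 h at 37 C, ONE-Glo added; luminescence read after 30 min at room temperature.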

[9] = qHTS RealTime-Glo MT Cell Viability Assay in HEK293 cells - 32 hour (AID 1224868); further: nearly all actives have a fitted effect of over 50% in size; further: potency means the concentration at half of the fitted maximal effect
Procedure, shortened: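 Cells + reagent dispensed (600 cells/well, HEK293) → 5 h at 37 C/5% CO2 → 23 nL compound in DMSO pinned → 40 h at 37 C → luminescence read at 0, 8, 16, 24, 32, 40 h.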

[10] = qHTS assay to identify small molecule agonists of H2AX - cell viability counter screen (AID 1224847; calls by dose curve; further: nearly all actives have a fitted effect of over 30% in size; further: potency means the concentration at half of the fitted maximal effect)
Procedure, shortened: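 Quantitative HTS viability measurement: CHO-K1 wild-type cells in serum (10% FBS) medium, short 3 hr drug exposure at 37C with 0.76% DMSO, CellTiter-Glo luminescent detection.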

[11] = at 92.4 µM (top of the series) unless noted

SMILES | Potency [1] | Potency [2] | outcome [3] | activity change, positive = activation [4, 11] | Potency [5] | Potency [6] | Potency [7] | Potency [8] | Potency [9] | Potency [10] | activity change, positive = activation ([4]; at 42.5 µM (top of the series)) | activity change, positive = activation ([4]; at 92.4 µM (top of the series))
CC(C)CCCCCCCOP(=O)(Oc1ccccc1)Oc1ccccc1 | inactive | inactive | inactive | -16.8% (inactive) | inactive | inactive | inactive |  |  |  |  | 
Oc1cccc(-c2ccccc2)c1 | inactive | inactive | inactive |  | inactive | inactive | inactive | inactive |  |  |  | 
CC(=O)OC1(c2ccccc2)CCN(CCc2ccccc2)CC1 | inactive | inactive | inactive |  | inactive | inactive | inactive |  | 31.6 µM (active) |  |  | 
CCCSP(=O)(OCC)SCCC | inactive | inactive | inactive |  | inactive | inactive | inactive |  | inactive |  |  | 
COS(=O)(=O)c1ccc(C)cc1 | inactive | inactive | inactive |  | inactive | inactive | inactive |  |  |  |  | 
CCCCCCCCCCBr | inactive | inactive |  | 1.61% (inactive) | inactive | inactive | inactive | inactive | inactive | inactive |  | 
CC(C)CBr | inactive | inactive | inactive | 2.25% (inactive) | inactive | inactive | inactive | inactive | inactive |  |  | 
COc1cc(N)c(Cl)cc1C(=O)NC1CN2CCC1CC2 (stereo unspecified) | inactive | inactive | inactive |  | inactive | inactive | inactive |  | inactive |  |  | 
CN(C)[C@@H]1C(=O)C(C(N)=O)=C(O)[C@@]2(O)C(=O)C3=C(O)c4c(O)ccc(Cl)c4[C@@](C)(O)[C@H]3C[C@@H]12 | inactive | inactive | inactive |  | inactive | inactive | inactive |  |  | inactive |  | 
CC(=O)c1ccc(-c2ccccc2)cc1 | inactive | inactive | inactive |  | inactive | inactive | inactive |  | inactive |  |  | 
Clc1ccc(COC(Cn2ccnc2)c2ccc(Cl)cc2Cl)cc1 (stereo unspecified) | 32.3 µM (active) and 34.5 µM (active) and inactive | inactive |  |  | 43.5 µM (active) | inactive | 48.8 µM (active) | 20.2 µM (active) and 21.6 µM (active) and 18.8 µM (active) |  | 66.6 µM (active) and 56.4 µM (active) | -55.4% (inactive) | -77.5% (inactive) and -81.9% (inactive)
CC1CCC(C(C)C)C(OC(=O)c2ccccc2N)C1 (stereo unspecified) | 38.4 µM (active) | 88.5 µM (active) |  | -55.4% (inactive) | inactive | inactive | inactive | 53.7 µM (active) | 38.4 µM (active) | 88.5 µM (active) |  | 
CC1(C)CN=C(NN=C(/C=C/c2ccc(C(F)(F)F)cc2)/C=C/c2ccc(C(F)(F)F)cc2)NC1 | 21.9 µM (active) | inactive |  | -76.2% (inactive) | 17.4 µM (active) | inactive | 15.5 µM (active) | 13.7 µM (active) | 38.9 µM (active) | 25.3 µM (active) |  | 
COC12CC[C@@]3(C[C@@H]1C(C)(O)C(C)(C)C)[C@H]1Cc4ccc(O)c5c4[C@@]3(CCN1CC1CC1)[C@H]2O5 (stereo partly specified) | 34.4 µM (active) | 56.3 µM (active) |  | -68% (inactive) | 43.4 µM (active) | inactive | 48.6 µM (active) | 27.1 µM (active) | 24.4 µM (active) | 28.2 µM (active) |  | 
Oc1ccccc1Br | inactive | inactive | inactive |  | inactive | inactive | inactive |  |  | inactive |  | 
N#C/C=C/c1ccccc1 | inactive | inactive | inactive |  | inactive | inactive | inactive |  |  | inactive |  | 
FC(Cl)(Cl)Cl | inactive | inactive | inactive |  | inactive | inactive | inactive |  |  | inactive |  | 
CCN | inactive | inactive | inactive |  | inactive | inactive | inactive |  |  | inactive |  | 
CC(C)CCCCCOC(=O)c1ccccc1C(=O)OCCCCCC(C)C | inactive | inactive | inactive |  | inactive | inactive | inactive |  |  |  |  | 
Clc1ccc(C(c2ccc(Cl)cc2)C(Cl)(Cl)Cl)cc1 | 24.7 µM (active) | 0.161 µM (active) |  |  | inactive | inactive | inactive | 54.9 µM (active) and 61.1 µM (active) | 39.2 µM (active) | 101 µM (active) and 89.8 µM (active) | -17.1% (inactive) | -47.6% (inactive) and -41.9% (inactive)
BrCBr | inactive | inactive | inactive |  | inactive | inactive | inactive |  | inactive |  |  | 
C[C@]12CC[C@H](O)C[C@H]1CC[C@@H]1[C@@H]2C[C@@H](O)[C@]2(C)[C@@H](C3=CC(=O)OC3)CC[C@]12O | 11 µM (active) | inactive |  | -63.4% (active) | inactive | inactive | inactive | 3.06 µM (active) | 0.692 µM (active) | inactive |  | 
CCCN(CCC)CCc1c[nH]c2ccccc12 | inactive | inactive | inactive |  | inactive | inactive | inactive |  |  |  |  | 
Oc1c(Cl)c(Cl)cc(Cl)c1Cl | inactive | inactive |  | -59.9% (inactive) | inactive | inactive | inactive | 37.5 µM (active) | 47.6 µM (active) | 87.3 µM (active) |  | 
N#CNC#N | inactive | inactive | inactive |  | inactive | inactive | inactive |  |  | inactive |  | 
